{"source": "PubChem BioAssay (NCI)", "note": "This is part of a sample that, as a whole, favours compounds with a hit. Of some 79,000 tested, about 15% had one in any assay. Activity calls are given as the source filed them. Rule as the data show it: active = growth inhibition above about 70%; inactive = the rest. Where a SMILES comes first, the peptide text is derived from it. The star is where a group is joined. Trt = c1ccc(C(c2ccccc2)(c2ccccc2)*)cc1; OtBu = CC(C)(C)O*"}
{"assay": "NCI Yeast Anticancer Drug Screen. Data for the mec2-1 strain (AID 157)", "conditions": "S. cerevisiae mec2-1 strain, at 50.0 µM, hits give high values", "in_short": "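Compounds were applied to mec2-1 yeast cells. Their growth was then compared with that of vehicle-treated cultures to give growth inhibition.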"}
{"smiles": "CCOC(=O)C(=N\\Nc1cccc(C)c1C)/C(C)=N\\NC(N)=S", "growth inhibition": "38.2% (inactive)"}
{"smiles": "CCN(CC)CCNc1ccc(C)c2oc3ccc(O)cc3c(=O)c12", "growth inhibition": "75.5% (active)"}
{"smiles": "O=C1C(C=NC(=S)c2ccccc2)=C(O)c2ccccc21", "growth inhibition": "-12.1% (inactive)"}
{"smiles": "CCOC(=O)Cc1csc(/N=C\\c2c(O)c3ccccc3oc2=O)n1", "growth inhibition": "-32.4% (inactive)"}
{"smiles": "CC(C)(CCCCC(C)(C)NCC1COc2ccccc2O1)NCC1COc2ccccc2O1", "note": "(centres undefined)", "growth inhibition": "96% (active)"}
{"smiles": "O=C1OC(c2ccc(O)cc2)=C(c2ccccc2)C1c1ccccc1", "note": "(centres undefined)", "growth inhibition": "99.5% (active)"}
{"smiles": "O=C(c1ccccc1)C(Br)CCCC(Br)C(=O)c1ccccc1", "note": "(centres undefined)", "growth inhibition": "96.3% (active)"}
{"smiles": "CCC(c1ccc(O)cc1)C(O)(CC)c1ccc(O)cc1", "note": "(centres undefined)", "growth inhibition": "28.9% (inactive)"}
{"smiles": "Cn1cnc2[nH]c(Cl)nc(=S)c21", "growth inhibition": "-8.25% (inactive)"}
{"smiles": "O=C(NCCN1CCCC1)c1cn2c(ccc3sc4ccccc4c(=O)c32)n1", "growth inhibition": "49.6% (inactive)"}
{"smiles": "CC(C)(C)OC(=O)CNC(=O)C(Cc1ccccc1)NC(=O)C(N)CSC(c1ccccc1)(c1ccccc1)c1ccccc1", "note": "(stereo not drawn) (H-Cys(Trt)-Phe-Gly-OtBu; configuration not given here)", "growth inhibition": "82.2% (active)"}
{"smiles": "C/C(=N/NC(N)=S)C(CN(C)C)C(C1=C(O)c2ccccc2OC1)c1ccccc1", "note": "(centres undefined)", "growth inhibition": "52.5% (inactive)"}
{"smiles": "O=C(CC(=O)c1ccccc1)CC(=O)c1ccccc1Br", "growth inhibition": "93.5% (active)"}
{"smiles": "O=C1OC2(c3ccccc31)c1cc(I)c(O)c(I)c1Oc1c2cc(I)c(O)c1I", "growth inhibition": "99.3% (active)"}
{"smiles": "Nc1cc(Cl)c2c(c1)Cc1ccccc1-2", "growth inhibition": "9.45% (inactive)"}
{"smiles": "C1=Cc2ccccc2/C1=C/c1ccccc1", "growth inhibition": "60.6% (inactive)"}
{"smiles": "Cc1ccc(C2=CC(=O)/C(=C\\C(=O)c3ccc(Cl)cc3)O2)cc1", "growth inhibition": "55.5% (inactive)"}
{"smiles": "CC1(c2ccc(S(=O)(=O)c3ccccc3)cc2)OC(=O)C=CC1=O", "note": "(centres undefined)", "growth inhibition": "99.5% (active)"}
{"smiles": "CCCc1cc(-c2ccc(O)c(CCC)c2)ccc1O", "growth inhibition": "99.7% (active)"}
{"smiles": "CCOC(=O)N1c2ccc3ccccc3c2C=CC1C#N", "note": "(centres undefined)", "growth inhibition": "97.3% (active)"}
{"smiles": "N#CNc1nc(N)c(-c2ccc(Cl)cc2)c(C(=O)Nc2ccc(Cl)c(Cl)c2)n1", "growth inhibition": "14% (inactive)"}
{"smiles": "O=c1c(Cl)c(Cl)oc(Cl)c1Cl", "growth inhibition": "98.3% (active)"}
{"smiles": "O=c1nc(-c2ccccc2)cc(-c2ccccc2O)[nH]1", "growth inhibition": "16.3% (inactive)"}
{"smiles": "O=C(Cc1nc2ccccc2s1)C(=O)Nc1ccc(Cl)cc1", "growth inhibition": "23.1% (inactive)"}
{"smiles": "c1ccc(OCC2c3ccccc3Nc3ccccc32)cc1", "growth inhibition": "28.6% (inactive)"}
{"smiles": "CCN(C(=O)C(F)(F)F)c1ccc2c(c1)C(=O)c1ccccc1-2", "growth inhibition": "-2.65% (inactive)"}
{"smiles": "Cc1cc2oc3c(ccc(=O)n3C)c(=O)c2c(C)c1Cl", "growth inhibition": "29.4% (inactive)"}
{"smiles": "O=C(CC(O)(C(F)(F)F)C(F)(F)F)C(c1ccccc1)C(O)(C(F)(F)F)C(F)(F)F", "note": "(centres undefined)", "growth inhibition": "91.5% (active)"}
{"smiles": "O=S(=O)(Sc1ccccc1)C(c1ccccc1)c1ccccc1", "growth inhibition": "-1.25% (inactive)"}
{"smiles": "COc1ccc2c3c(ccc2c1)NC(C(=O)O)CC3", "note": "(centres undefined)", "growth inhibition": "-15.8% (inactive)"}
{"smiles": "N#CSc1ccc2nc(NCO)sc2c1", "growth inhibition": "99.3% (active)"}
{"smiles": "CC(CN(C)C)C(=O)c1cn(C)c2ccccc12", "note": "(centres undefined)", "growth inhibition": "16.8% (inactive)"}
{"smiles": "Cc1cc(Cl)nc2ccc(Cc3ccc4nc(Cl)cc(C)c4c3)cc12", "growth inhibition": "2.45% (inactive)"}
{"smiles": "COc1ccc2c(c1)CN([C@@H](C)[C@H]1CC[C@H]3[C@@H]4CC[C@H]5C[C@@H](O)CC[C@]5(C)[C@H]4CC[C@]13C)CO2", "growth inhibition": "99.3% (active)"}
{"smiles": "FC(F)(F)c1nc(Cl)nc2nc[nH]c12", "growth inhibition": "6.1% (inactive)"}
{"smiles": "CC(C)C1COC(c2ccc3ccccc3c2-c2c(O[Si](C)(C)C(C)(C)C)ccc3ccccc23)=N1", "note": "(centres undefined)", "growth inhibition": "92% (active)"}
{"smiles": "COc1cc2c(c(C3C(=O)N(C)c4ccc(Br)cc43)c1OC)OCO2", "note": "(centres undefined)", "growth inhibition": "12.7% (inactive)"}
{"smiles": "c1ccc2c3[nH]c(c2c1)=Nc1ccc(cc1)-c1nc2ccc(cc2o1)N=c1[nH]c(c2ccccc12)=Nc1ccc2nc(oc2c1)-c1ccc(cc1)N=3", "growth inhibition": "84.8% (active)"}
{"smiles": "c1ccc2nc3ccccc3nc2c1", "growth inhibition": "41.2% (inactive)"}
